Test results published in PubChem BioAssay (EPA / NIEHS).
“And” between values parts separate entries of the source, which are not always exact repeats. Identical values can stand only once. Records with an inconclusive call do not appear. Some structures have more than one record in an assay (separate samples or runs), and their calls can disagree. The source made the active and inactive calls. Rule for the calls: active = hit-call score of the fitted dose curve at least 0.9, where 1 is the maximum; inconclusive = response in the unintended direction; inactive = score below 0.9.

What follows are compounds tested against human Thyroid Receptor alpha (THRa1), THRA (gene 7067) (UniProt P10827) (assay: ATG_THRa1_TRANS: Attagene TRANS-FACTORIAL HepG2 Assay for human Thyroid Receptor alpha (THRa1) (AID 2283014)).
human Thyroid Receptor alpha (THRa1), THRA (gene 7067), sequence (P10827 whole entry, looked up): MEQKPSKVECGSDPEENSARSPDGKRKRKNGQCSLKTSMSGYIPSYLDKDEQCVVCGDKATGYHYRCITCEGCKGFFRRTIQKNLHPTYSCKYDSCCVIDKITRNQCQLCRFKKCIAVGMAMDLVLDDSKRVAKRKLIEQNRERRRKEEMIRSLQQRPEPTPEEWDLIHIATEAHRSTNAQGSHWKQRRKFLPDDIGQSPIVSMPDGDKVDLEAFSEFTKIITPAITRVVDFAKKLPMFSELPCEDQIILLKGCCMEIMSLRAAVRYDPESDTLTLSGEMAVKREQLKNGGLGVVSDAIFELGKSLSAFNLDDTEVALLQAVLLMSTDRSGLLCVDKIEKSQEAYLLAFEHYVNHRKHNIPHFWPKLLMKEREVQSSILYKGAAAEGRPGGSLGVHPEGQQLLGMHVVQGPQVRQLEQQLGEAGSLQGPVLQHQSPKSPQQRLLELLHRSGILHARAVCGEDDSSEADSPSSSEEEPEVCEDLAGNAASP
Method: ATG_TRANS is a cell-based, multiplexed-readout assay that uses HepG2, a human liver cell line, with measurements taken at 24 hours after chemical dosing in a 24-well plate.ATG_THRa1_TRANS is one of 30 assay component(s) measured or calculated from the ATG_TRANS assay. It is designed to make measurements of mRNA induction, a form of inducible reporter, as detected with fluorescence intensity signals by Reverse transcription polymerase chain reaction (RT-PCR) and Capillary electrophoresis technology.Data from the assay component ATG_THRa1_TRANS was analyzed into 1 assay endpoint. This assay endpoint, ATG_THRa1_TRANS, was analyzed in the positive analysis fitting direction relative to DMSO as the negative control and baseline of activity. Using a type of inducible reporter, measures of mRNA for gain-of-signal activity can be used to understand the reporter gene at the transcription factor-level as they relate to the gene THRA. Furthermore, this assay endpoint can be referred to as a primary readout, because this assay has produced multiple assay endpoints where this one serves a reporter gene function. To generalize the intended target to other relatable targets, this assay endpoint is annotated to the nuclear receptor intended target family, where the subfamily is non-steroidal.
Human liver HepG2 cells are transiently transfected with multiple reporter transcription units (MRTUs) in 6-well plates using FuGene 6 reagent (Roche; 3 ml FuGene/1 mg DNA). The MRTU constructs are regulated by a cis-regulating element (promoter). […] A major difference between the CIS and TRANS system is that in CIS activities of endogenous TFs are measured, whereas the TRANS assay evaluates changes in activities of exogenous, chimeric NR-Gal4 proteins. […] At the end of 24 hour incubation, total RNA was isolated using TriZol reagent (Invitrogen). The isolated RNA is then reverse-transcribed using oligo(dT) primer and Mo-MLV reverse transcriptase (Invitrogen) with DNAse I (Ambion) treatment for 30 min. The one-tenth of the produced cDNA was amplified by PCR using Taq DNA polymerase (Invitrogen) and two reporter sequence-specific primers. The PCR products were fluorescently labeled by primer extension with 6-arboxyfluorescein (6-FAM) 5'-labeled reporter sequence-specific primer (2 min at 95 C, 20 s at 68 C and 10 min at 72 C) and these products were digested with 5U of HpaI (New England Biolabs) for 2h at 37 C. The fragments were purified using Qiaquick PCR columns (Qiagen), analyzed on an ABI 3130xL genetic analyzer (Applied Biosystems) with peak positions identified by using a set of X-rhodamine (ROX)-labeled MapMarker1000 molecular weight standards (BioVentures). The raw capillary electrophoresis data was processed using Attagraph software (Attagene).

**Q.** Which outcome does the source give for `CC(C)(c1ccc(Oc2ccc(N)cc2)cc1)c1ccc(Oc2ccc(N)cc2)cc1` here?
**A.** inactive

**Q.** For `C[N+](C)(CCCNS(=O)(=O)CCC(F)(F)C(F)(F)C(F)(F)C(F)(F)C(F)(F)C(F)(F)F)CC(=O)[O-]`, which outcome is on record?
**A.** inactive

**Q.** With `c1cnc2c(c1)ccc1cccnc12` as the compound, how does the outcome read?
**A.** inactive

**Q.** What about the AC50 of the same compound?
**A.** 26.6 µM (active)

**Q.** Which outcome does the source give for `CC(C)[C@@H]1CC[C@@H](C)C[C@H]1O` here?
**A.** inactive

**Q.** What does the source list for `NC(=NCCCCCCN=C(N)/N=C(\N)Nc1ccc(Cl)cc1)/N=C(\N)Nc1ccc(Cl)cc1`?
**A.** outcome: inactive; AC50: 8.56 µM (active) and 6.83 µM (active)

**Q.** Which outcome does the source give for `Cc1ccc(C(=O)c2ccccc2)cc1` here?
**A.** inactive

**Q.** Which outcome does the source give for `Clc1ccc(Nc2nnc(Cc3ccncc3)c3ccccc23)cc1` here?
**A.** inactive

**Q.** How did the outcome turn out when `O=C(O)CN(CCCN(CC(=O)O)CC(=O)O)CC(=O)O` was run?
**A.** inactive

**Q.** For `CC1CCC(C(=O)O)CC1` (stereo not given), which outcome is on record?
**A.** inactive

**Q.** Which outcome does the source give for `CC1COCc2cc3c(cc21)C(C)(C)C(C)C3(C)C` (stereo not given) here?
**A.** inactive

**Q.** Which outcome does the source give for `OCC(CO)(CBr)CBr` here?
**A.** inactive

**Q.** For `C=C(c1ccc(C(=O)O)cc1)c1cc2c(cc1C)C(C)(C)CCC2(C)C`, which outcome is on record?
**A.** inactive

**Q.** With `CCCCCCC(C)(C)C(=O)O` as the compound, how does the outcome read?
**A.** inactive

**Q.** For `Cc1cc(C(C)(C)C)c(O)c(C(C)(C)C)c1`, which outcome is on record?
**A.** inactive

**Q.** Which outcome does the source give for `CCCCCCc1ccc(N)cc1` here?
**A.** inactive

**Q.** Which outcome does the source give for `FC(F)(F)C1(F)C(F)(F)C(F)(F)C(F)(F)C1(F)F` here?
**A.** inactive

**Q.** With `CC1=CC(=O)c2ccccc2C1=O` as the compound, how does the outcome read?
**A.** inactive

**Q.** For `O=C1OC(=O)C(F)(F)C1(F)F`, which outcome is on record?
**A.** inactive

**Q.** Which outcome does the source give for `CCCCCCCCCCCCOC(=O)c1cc(O)c(O)c(O)c1` here?
**A.** inactive

**Q.** `NNc1nc(-c2ccc([N+](=O)[O-])cc2)cs1` was tested. Which AC50 did it give?
**A.** 48.5 µM (active)

**Q.** With `CS(=O)(=O)c1ccc([C@@H](CC2CCCC2)C(=O)Nc2cnccn2)cc1Cl` as the compound, how does the outcome read?
**A.** inactive

**Q.** Which outcome does the source give for `CC=O` here?
**A.** inactive

**Q.** Which outcome does the source give for `CCCCC(CC)C(=O)OCCOCCOCCOCCOC(=O)C(CC)CCCC` (stereo not given) here?
**A.** inactive

**Q.** For `Cc1cc(=O)oc2cc(O)ccc12`, which outcome is on record?
**A.** inactive

**Q.** With `CC(C)C=O` as the compound, how does the outcome read?
**A.** inactive

**Q.** How did the AC50 turn out when `O=C1c2ccc(O)c(O)c2C(=O)c2c(O)ccc(O)c21` was run?
**A.** 13.8 µM (active)

**Q.** `CCCCCCCCCCCC` was tested. Which outcome did it give?
**A.** inactive

**Q.** For `CCOC(=O)c1nc(C(Cl)(Cl)Cl)n(-c2ccc(Cl)cc2Cl)n1`, which AC50 is on record?
**A.** 2.11 µM (active)

**Q.** With `O=C1Cc2ccccc2N1c1c(Cl)cccc1Cl` as the compound, how does the outcome read?
**A.** inactive

**Q.** How did the outcome turn out when `C=Cc1ccc(O)c(OC)c1` was run?
**A.** inactive

**Q.** Which outcome does the source give for `CCCCCCCCCCCC(=O)O` here?
**A.** inactive

**Q.** How did the outcome turn out when `FC(F)(F)C(F)(F)C(F)(F)Br` was run?
**A.** inactive

**Q.** With `O=c1cc(-c2ccccc2)oc2ccc3ccccc3c12` as the compound, how does the outcome read?
**A.** inactive

**Q.** `O=C(CC(=O)C(F)(F)C(F)(F)C(F)(F)F)c1cccs1` was tested. Which outcome did it give?
**A.** inactive

**Q.** For `CCC1CO1` (stereo not given), which outcome is on record?
**A.** inactive

**Q.** `O=C1OC(=O)c2cc(-c3ccc4c(c3)C(=O)OC4=O)ccc21` was tested. Which outcome did it give?
**A.** inactive

**Q.** For `Cc1ccc(N=Nc2c(O)ccc3ccccc23)c(C)c1`, which outcome is on record?
**A.** inactive

**Q.** `CC1=NN(c2ccccc2)C(=O)C1` was tested. Which outcome did it give?
**A.** inactive
